# Assay results as given in the supplement of paper PMC4466140.
# B1: unnamed (peptide)
# chain: VPKEPAPAPPPEPDM
# B2: unnamed (peptide)
# chain: QLMKNLPKIPLLNDI
# Assays:
# Assay in all cases: SPOT peptide array binding signal intensity (averaged, normalized) (arbitrary units (background-subtracted, floor 0; scale differs between SH3 domains)); higher = stronger binding of the SH3 domain to the peptide
# [1] = biological target: AgAbp1
# Procedure, shortened: (§1)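 GST-fused SH3 domains, from four yeast species, were produced in E. coli BL21(DE3) and captured on glutathione Sepharose. Membranes of cellulose carrying synthetic 15-mer peptides, in which cysteines had been replaced by serines, were exposed to each domain at 10 μg/ml overnight at 4°C in TBS-based blocking buffer. After anti-GST antibody, an HRP anti-mouse secondary and luminol, spots were imaged and quantified using Genespotter. Binding signal is normalized and background-subtracted spot intensity, averaged over replicates, in arbitrary units that differ between domains.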
# [2] = biological target: AgBbc1
# Procedure, shortened: as §1
# [3] = biological target: AgBem1-D1
# Procedure, shortened: as §1
# [4] = biological target: AgBzz1-D1
# Procedure, shortened: as §1
# [5] = biological target: AgBzz1-D2
# Procedure, shortened: as §1
# [6] = biological target: AgCyk3
# Procedure, shortened: as §1
# [7] = biological target: AgFus1
# Procedure, shortened: as §1
# [8] = biological target: AgHof1
# Procedure, shortened: as §1
# [9] = biological target: AgHse1
# Procedure, shortened: as §1
# [10] = biological target: AgLsb1
# Procedure, shortened: as §1
# [11] = biological target: AgLsb4
# Procedure, shortened: as §1
# [12] = biological target: AgMyo5
# Procedure, shortened: as §1
# [13] = biological target: AgNbp2
# Procedure, shortened: as §1
# [14] = biological target: AgRvs167
# Procedure, shortened: as §1
# [15] = biological target: AgSho1
# Procedure, shortened: as §1
# [16] = biological target: AgSla1-D1-D2
# Procedure, shortened: as §1
# [17] = biological target: AgSla1-D3
# Procedure, shortened: as §1
# [18] = biological target: CaAbp1-D1
# Procedure, shortened: as §1
# [19] = biological target: CaAbp1-D2
# Procedure, shortened: as §1
# [20] = biological target: CaBbc1
# Procedure, shortened: as §1
# [21] = biological target: CaBem1-D1
# Procedure, shortened: as §1
# [22] = biological target: CaBzz1-D1
# Procedure, shortened: as §1
# [23] = biological target: CaBzz1-D2
# Procedure, shortened: as §1
# [24] = biological target: CaCyk3
# Procedure, shortened: as §1
# [25] = biological target: CaFus1
# Procedure, shortened: as §1
# [26] = biological target: CaHof1
# Procedure, shortened: as §1
# [27] = biological target: CaHse1
# Procedure, shortened: as §1
# [28] = biological target: CaLsb1
# Procedure, shortened: as §1
# [29] = biological target: CaLsb4
# Procedure, shortened: as §1
# [30] = biological target: CaMyo5
# Procedure, shortened: as §1
# [31] = biological target: CaNbp2
# Procedure, shortened: as §1
# [32] = biological target: CaRvs167
# Procedure, shortened: as §1
# [33] = biological target: CaRvs167-3
# Procedure, shortened: as §1
# [34] = biological target: CaSho1
# Procedure, shortened: as §1
# [35] = biological target: CaSla1-D1-D2
# Procedure, shortened: as §1
# [36] = biological target: CaSla1-D3
# Procedure, shortened: as §1
# [37] = biological target: ScAbp1
# Procedure, shortened: as §1
# [38] = biological target: ScBbc1
# Procedure, shortened: as §1
# [39] = biological target: ScBem1-D1
# Procedure, shortened: as §1
# [40] = biological target: ScBzz1-D1
# Procedure, shortened: as §1
# [41] = biological target: ScBzz1-D2
# Procedure, shortened: as §1
# [42] = biological target: ScCyk3
# Procedure, shortened: as §1
# [43] = biological target: ScFus1
# Procedure, shortened: as §1
# [44] = biological target: ScHof1
# Procedure, shortened: as §1
# [45] = biological target: ScHse1
# Procedure, shortened: as §1
# [46] = biological target: ScLsb1
# Procedure, shortened: as §1
# [47] = biological target: ScLsb2
# Procedure, shortened: as §1
# [48] = biological target: ScLsb3
# Procedure, shortened: as §1
# [49] = biological target: ScLsb4
# Procedure, shortened: as §1
# [50] = biological target: ScMyo3
# Procedure, shortened: as §1
# [51] = biological target: ScMyo5
# Procedure, shortened: as §1
# [52] = biological target: ScNbp2
# Procedure, shortened: as §1
# [53] = biological target: ScPex13
# Procedure, shortened: as §1
# [54] = biological target: ScRvs167
# Procedure, shortened: as §1
# [55] = biological target: ScSho1
# Procedure, shortened: as §1
# [56] = biological target: ScSla1-D1-D2
# Procedure, shortened: as §1
# [57] = biological target: ScSla1-D3
# Procedure, shortened: as §1
# [58] = biological target: SpAbp1-D1
# Procedure, shortened: as §1
# [59] = biological target: SpBbc1
# Procedure, shortened: as §1
# [60] = biological target: SpBzz1-D1
# Procedure, shortened: as §1
# [61] = biological target: SpBzz1-D2
# Procedure, shortened: as §1
# [62] = biological target: SpCyk3
# Procedure, shortened: as §1
# [63] = biological target: SpHof1
# Procedure, shortened: as §1
# [64] = biological target: SpHof1-2
# Procedure, shortened: as §1
# [65] = biological target: SpHof1-3
# Procedure, shortened: as §1
# [66] = biological target: SpHse1
# Procedure, shortened: as §1
# [67] = biological target: SpLsb1
# Procedure, shortened: as §1
# [68] = biological target: SpLsb4
# Procedure, shortened: as §1
# [69] = biological target: SpMyo1
# Procedure, shortened: as §1
# [70] = biological target: SpNbp2
# Procedure, shortened: as §1
# [71] = biological target: SpPex13
# Procedure, shortened: as §1
# [72] = biological target: SpRvs167
# Procedure, shortened: as §1
# [73] = biological target: SpSla1-D1-D2
# Procedure, shortened: as §1
# [74] = biological target: SpSla1-D3
# Procedure, shortened: as §1
binder,measurement,setting,value
B1,SPOT peptide array binding signal intensity,[1],≤ 0
same,SPOT peptide array binding signal intensity,[2],0.5
same,SPOT peptide array binding signal intensity,[3],≤ 0
same,SPOT peptide array binding signal intensity,[4],≤ 0
same,SPOT peptide array binding signal intensity,[5],7
same,SPOT peptide array binding signal intensity,[6],≤ 0
same,SPOT peptide array binding signal intensity,[7],4.75
same,SPOT peptide array binding signal intensity,[8],3.88
same,SPOT peptide array binding signal intensity,[9],8
same,SPOT peptide array binding signal intensity,[10],≤ 0
same,SPOT peptide array binding signal intensity,[11],≤ 0
same,SPOT peptide array binding signal intensity,[12],520
same,SPOT peptide array binding signal intensity,[13],12
same,SPOT peptide array binding signal intensity,[14],0.167
same,SPOT peptide array binding signal intensity,[15],3.75
same,SPOT peptide array binding signal intensity,[16],≤ 0
same,SPOT peptide array binding signal intensity,[17],0.75
same,SPOT peptide array binding signal intensity,[18],≤ 0
same,SPOT peptide array binding signal intensity,[19],≤ 0
same,SPOT peptide array binding signal intensity,[20],≤ 0
same,SPOT peptide array binding signal intensity,[21],1.5
same,SPOT peptide array binding signal intensity,[22],42.8
same,SPOT peptide array binding signal intensity,[23],2.75
same,SPOT peptide array binding signal intensity,[24],≤ 0
same,SPOT peptide array binding signal intensity,[25],39
same,SPOT peptide array binding signal intensity,[26],≤ 0
same,SPOT peptide array binding signal intensity,[27],2.12
same,SPOT peptide array binding signal intensity,[28],≤ 0
same,SPOT peptide array binding signal intensity,[29],≤ 0
same,SPOT peptide array binding signal intensity,[30],180
same,SPOT peptide array binding signal intensity,[31],37
same,SPOT peptide array binding signal intensity,[32],≤ 0
same,SPOT peptide array binding signal intensity,[33],3.25
same,SPOT peptide array binding signal intensity,[34],3.5
same,SPOT peptide array binding signal intensity,[35],9
same,SPOT peptide array binding signal intensity,[36],≤ 0
same,SPOT peptide array binding signal intensity,[37],≤ 0
same,SPOT peptide array binding signal intensity,[38],≤ 0
same,SPOT peptide array binding signal intensity,[39],≤ 0
same,SPOT peptide array binding signal intensity,[40],≤ 0
same,SPOT peptide array binding signal intensity,[41],21
same,SPOT peptide array binding signal intensity,[42],≤ 0
same,SPOT peptide array binding signal intensity,[43],≤ 0
same,SPOT peptide array binding signal intensity,[44],≤ 0
same,SPOT peptide array binding signal intensity,[45],7.25
same,SPOT peptide array binding signal intensity,[46],≤ 0
same,SPOT peptide array binding signal intensity,[47],≤ 0
same,SPOT peptide array binding signal intensity,[48],≤ 0
same,SPOT peptide array binding signal intensity,[49],≤ 0
same,SPOT peptide array binding signal intensity,[50],1170
same,SPOT peptide array binding signal intensity,[51],779
same,SPOT peptide array binding signal intensity,[52],10.5
same,SPOT peptide array binding signal intensity,[53],≤ 0
same,SPOT peptide array binding signal intensity,[54],≤ 0
same,SPOT peptide array binding signal intensity,[55],≤ 0
same,SPOT peptide array binding signal intensity,[56],3.5
same,SPOT peptide array binding signal intensity,[57],6.5
same,SPOT peptide array binding signal intensity,[58],≤ 0
same,SPOT peptide array binding signal intensity,[59],1.12
same,SPOT peptide array binding signal intensity,[60],≤ 0
same,SPOT peptide array binding signal intensity,[61],0.25
same,SPOT peptide array binding signal intensity,[62],≤ 0
same,SPOT peptide array binding signal intensity,[63],≤ 0
same,SPOT peptide array binding signal intensity,[64],6.38
same,SPOT peptide array binding signal intensity,[65],20.2
same,SPOT peptide array binding signal intensity,[66],1.5
same,SPOT peptide array binding signal intensity,[67],≤ 0
same,SPOT peptide array binding signal intensity,[68],≤ 0
same,SPOT peptide array binding signal intensity,[69],670
same,SPOT peptide array binding signal intensity,[70],21
same,SPOT peptide array binding signal intensity,[71],≤ 0
same,SPOT peptide array binding signal intensity,[72],≤ 0
same,SPOT peptide array binding signal intensity,[73],8
same,SPOT peptide array binding signal intensity,[74],8.5
B2,SPOT peptide array binding signal intensity,[1],≤ 0
same,SPOT peptide array binding signal intensity,[2],5.5
same,SPOT peptide array binding signal intensity,[3],301
same,SPOT peptide array binding signal intensity,[4],20
same,SPOT peptide array binding signal intensity,[5],36.5
same,SPOT peptide array binding signal intensity,[6],≤ 0
same,SPOT peptide array binding signal intensity,[7],336
same,SPOT peptide array binding signal intensity,[8],113
same,SPOT peptide array binding signal intensity,[9],229
same,SPOT peptide array binding signal intensity,[10],1.75
same,SPOT peptide array binding signal intensity,[11],16.5
same,SPOT peptide array binding signal intensity,[12],2.75
same,SPOT peptide array binding signal intensity,[13],120
same,SPOT peptide array binding signal intensity,[14],1.67
same,SPOT peptide array binding signal intensity,[15],3070
same,SPOT peptide array binding signal intensity,[16],≤ 0
same,SPOT peptide array binding signal intensity,[17],2.75
same,SPOT peptide array binding signal intensity,[18],9.5
same,SPOT peptide array binding signal intensity,[19],46
same,SPOT peptide array binding signal intensity,[20],14.5
same,SPOT peptide array binding signal intensity,[21],187
same,SPOT peptide array binding signal intensity,[22],222
same,SPOT peptide array binding signal intensity,[23],121
same,SPOT peptide array binding signal intensity,[24],4
same,SPOT peptide array binding signal intensity,[25],670
same,SPOT peptide array binding signal intensity,[26],2.75
same,SPOT peptide array binding signal intensity,[27],168
same,SPOT peptide array binding signal intensity,[28],2.5
same,SPOT peptide array binding signal intensity,[29],590
same,SPOT peptide array binding signal intensity,[30],83.8
same,SPOT peptide array binding signal intensity,[31],355
same,SPOT peptide array binding signal intensity,[32],19.5
same,SPOT peptide array binding signal intensity,[33],≤ 0
same,SPOT peptide array binding signal intensity,[34],1860
same,SPOT peptide array binding signal intensity,[35],384
same,SPOT peptide array binding signal intensity,[36],205
same,SPOT peptide array binding signal intensity,[37],≤ 0
same,SPOT peptide array binding signal intensity,[38],3
same,SPOT peptide array binding signal intensity,[39],3
same,SPOT peptide array binding signal intensity,[40],15.5
same,SPOT peptide array binding signal intensity,[41],39.5
same,SPOT peptide array binding signal intensity,[42],5
same,SPOT peptide array binding signal intensity,[43],526
same,SPOT peptide array binding signal intensity,[44],11.2
same,SPOT peptide array binding signal intensity,[45],267
same,SPOT peptide array binding signal intensity,[46],5.75
same,SPOT peptide array binding signal intensity,[47],2
same,SPOT peptide array binding signal intensity,[48],292
same,SPOT peptide array binding signal intensity,[49],67.5
same,SPOT peptide array binding signal intensity,[50],25
same,SPOT peptide array binding signal intensity,[51],2.25
same,SPOT peptide array binding signal intensity,[52],217
same,SPOT peptide array binding signal intensity,[53],580
same,SPOT peptide array binding signal intensity,[54],5
same,SPOT peptide array binding signal intensity,[55],1950
same,SPOT peptide array binding signal intensity,[56],319
same,SPOT peptide array binding signal intensity,[57],538
same,SPOT peptide array binding signal intensity,[58],2.5
same,SPOT peptide array binding signal intensity,[59],≤ 0
same,SPOT peptide array binding signal intensity,[60],250
